SMILES strings stand for the structures. The campaign covered roughly 330,000 compounds. About 4,400 (1.3%) were called active. The list comes from a sample in which actives are over-represented; it also holds similar structures and randomly drawn compounds. A number with no mark means an inactive call.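 Rule for the calls: active = growth inhibition of the mutant yeast at or above 50%; inactive = the rest.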

The nature of this test: growth inhibitors of tim23-1 mutant yeast, primary screen, luminescence, uHTS (AID 463212).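 Note: temperature-sensitive mutant grown at 25 °C; plate controls were DMSO-treated mutant yeast for no effect and medium wells lacking yeast for full effect.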 Particulars: S. cerevisiae tim23-1 growth, BacTiter-Glo luminescence, 24 h; at 20 µM; hits give high values.
As to `Cc1[nH]c2ccccc2c1-c1ccc(Cl)nn1`, the inhibition is 5.43%.

Turning to `COc1cc(/C=C/C(=O)OCC(=O)NCCCc2ccccc2)ccc1O`, the inhibition was 16.5%. With `COc1ccc(C(=O)O/N=C(\N)Cc2ccc(Cl)cc2Cl)cc1OC` the figure was 60.3% (active); with `O=C(CO/N=C/c1ccc(OC(F)F)cc1)NCc1ccc(F)cc1`, 8.87%. The same measure for `CCOc1ccc(C(=O)Nc2cccc(SC)c2)cc1`: 10.1%; for `COc1cc2ccccc2cc1C(=O)N1CCOCC1`: 22.5%. The same measure for `CC(C)=CCC/C(C)=C/C(=O)O`: 8.44%. Consider `Oc1ccc(Br)cc1/C=N/Nc1ccccn1`, for which the inhibition was 68% (active). On to `O=S(=O)(Nc1cccc(-n2cnnn2)c1)c1cnc(Cl)c(Cl)c1`, for which the inhibition was -3.26%. On to `Cc1ccc(-n2cnc3ncnc(-c4ccccc4)c32)cc1`, for which the inhibition was 15.5%. As for `O=C(NC(=S)NC1CCSC1=O)c1ccccc1F` (stereo unspecified), the inhibition is -11.9%.

For the compound `CCOCCCNC(=O)Cc1cc(=O)[nH]c(=O)[nH]1`, the inhibition is -8.09%.

For `Cc1cc(=O)cc(C)[nH]1`, the inhibition was 9.7%. With `CCOc1ccc(OCC(=O)Nc2c3c(nn2C(C)(C)C)CS(=O)(=O)C3)cc1` the figure was 11.1%; with `O=C(c1ccco1)N1CCN(C(=O)C2CCCN(S(=O)(=O)c3cccc4nsnc34)C2)CC1` (stereo unspecified), 9.26%. The same measure for `COc1ccc(-c2sc3ccccc3c2-c2ccc(OCCN3CCOCC3)cc2)cc1`: 28%; for `CC(=O)Nc1ccc(S(=O)(=O)N2CCN(C(=O)c3ccccc3F)CC2)cc1`: 3.67%; for `COC(=O)NNC1=CC(=O)CC(C)(C)C1`: -3.94%. The same measure for `Cc1nn(-c2ccccc2)c(Cl)c1/C=C/C(=O)c1ccc(O)cc1`: 50.6% (active); for `Cc1ccc(C(=O)OC2CCCN(C)C2)cc1` (stereo unspecified): -2.9%; for `O=[N+]([O-])c1ccc2nc(-c3ccccn3)[nH]c2c1`: 46.5%. `CCOc1cc(NC(=O)c2ccccc2C(=O)O)c(OCC)cc1NC(=O)c1ccccc1F`: the inhibition was 53% (active). With `CC(=O)c1c(C)[nH]c(C(=O)CN2C(=O)NC(C)(C)C2=O)c1C` the figure was -12.9%; with `C=CCNC(=S)N1CCc2[nH]c3ccccc3c2C1`, -8.13%.

For the compound `COc1ccc(N(CC(=O)Nc2cccc3ccccc23)S(C)(=O)=O)c(OC)c1`, the inhibition was 6.45%. The same measure for `COC(=O)c1c(NC(=O)c2ccc(S(=O)(=O)N3CCOCC3)cc2)sc2c1CCN(C(C)C)C2`: 8.38%. The same measure for `O=C(Nc1ccc(N2CCOCC2)cc1)c1ccc2c(c1)OCO2`: 10.9%; for `Cc1cccc(NC(=O)c2nc(S(=O)(=O)Cc3ccccc3)ncc2Cl)c1`: 75.9% (active); for `CCCCn1c(O)c(N=NC(=O)Cn2c(C(F)(F)F)nc3ccccc32)c2ccccc21`: -27.6%. The same measure for `O=C(COC(=O)c1ccc([N+](=O)[O-])cc1Cl)NC(=O)c1ccccc1`: -6.06%; for `CCOc1ccc(CN2CCC(n3nccc3NC(=O)C3CC3)CC2)cc1CO`: -0.767%.

As to `O=C(COC(=O)C1CCCCC1)Nc1ccc([N+](=O)[O-])cc1`, the inhibition is 2.5%. The same measure for `COc1ccc(C(C[N+](=O)[O-])n2nc(C)cc2C)cc1` (stereo unspecified): 84.7% (active); for `CC(=O)C1=C(C)NC(C)=C(C(C)=O)C1c1cn(-c2ccccc2)nc1-c1cccs1`: 29.1%.

As to `CCc1ccc(OCC(=O)N(Cc2ccccc2)C2CCS(=O)(=O)C2)cc1` (stereo unspecified), the inhibition is 9.11%.

Consider `CCOc1ccc(NC(=O)CCC(=O)N/N=C/c2ccc([N+](=O)[O-])s2)cc1`, for which the inhibition is 79.1% (active). The same measure for `CC(=O)NC(Cc1ccccc1)C(=O)NC1CCN(c2ncccc2[N+](=O)[O-])CC1` (stereo unspecified): 10.9%; for `Cn1nc(C(F)(F)F)c(-c2ccc(F)cc2)c1NC(=O)CSCC(=O)O`: -1.38%; for `c1ccc2cc(CCCc3cc4ccccc4cn3)ncc2c1`: 51.6% (active). With `O=C(COC(=O)Cc1ccc([N+](=O)[O-])cc1)NC1CCCCCC1` the figure was 19.1%; with `CCOc1cc(/C=N/Nc2cc(C)nc3ccc(C)cc23)ccc1O`, 37.3%. Take `O=C(Nc1ccc(N2CCN(C(=O)c3cccs3)CC2)cc1)c1cccnc1Cl`: the inhibition is 12.9%. The same measure for `CC(C)N(C(=O)[C@H]1C[C@H](CC(=O)NC(C)(C)C)C(=O)N2CCc3c([nH]c4ccc(Cl)cc34)[C@]12C)C(C)C`: 43.7%. With `O=C(/C=C/c1ccccc1)N/C(=C/c1ccccc1)C(=O)Nc1ccccc1O` the figure was 19.1%; with `CC(C)Cc1ccc(C(C)C(=N)N)cc1` (stereo unspecified), 3.35%. With `CNC(=O)/C(C#N)=C/c1c(F)cccc1Cl` the figure was 75.8% (active); with `Cc1ccc(S(=O)(=O)NC(C)C(=O)NCc2ccc(Cl)cc2)cc1` (stereo unspecified), -2.23%; with `COC(=O)c1sccc1NN1C(=O)c2ccccc2C1=O`, 13.6%.

Consider `COc1cc(OC)c(NS(=O)(=O)c2cn(C)cn2)cc1Cl`, for which the inhibition is -16.4%. The same measure for `NC(=S)c1ccc(C(N)=S)o1`: -0.65%; for `C#CCOc1ccc(/C=C2/C(=O)ON=C2C)cc1OCC`: 28.2%. The same measure for `CCC(=O)Nc1sc(C(=O)Nc2ccccc2)c(C)c1C(=O)OC`: 32%. With `COc1cc2c(cc1OC)C(/C=C/c1ccco1)=NCC2` the figure was -9.38%; with `CN(CCC1CCOCC1)C(=O)CC1C(=O)NCCN1Cc1cccc(F)c1` (stereo unspecified), -8.17%.

On to `CC1CCCCC1NC(=O)C1CCCN1S(=O)(=O)c1cccc2nsnc12` (stereo unspecified), for which the inhibition was 6.89%.

`Cc1cc(C(=O)N/N=C\C(Br)=C\c2ccccc2)c(C)o1`: the inhibition is 55.9% (active). With `Cc1ccc(C(=O)N/C(=C\c2ccco2)C(=O)NC2CCS(=O)(=O)C2)cc1` (stereo unspecified) the figure was 24.1%; with `CCc1nc2sc(C(=O)O)c(N)c2c2c1CCCC2`, -17.3%; with `O=C(O)c1cccc(NC(=S)N/N=C/c2c[nH]c3ccccc23)c1`, 7.37%. The same measure for `O=C(Nc1nonc1-c1ccc(Cl)cc1)c1ccco1`: 29.1%; for `CC1=NN(C(=O)c2ccc(Br)cc2)C(O)(c2ccccc2)C1` (stereo unspecified): 29.5%.

Consider `O=c1oc2ccccc2c(NC2CCCCC2)c1NS(=O)(=O)c1ccc(Cl)cc1`, for which the inhibition was 25.2%. In the case of `NC(=O)COc1ccc(/C=N/NC(=O)C2CCCN2S(=O)(=O)c2ccc(Cl)cc2)cc1` (stereo unspecified), the inhibition was 4.5%.

Turning to `CC1CN(C(=O)c2ccc([N+](=O)[O-])s2)CC(C)O1` (stereo unspecified), the inhibition is 13.9%. With `COC(=O)c1cccc(N(C(=O)CNC(=O)c2cccs2)C(C(=O)NCC2CCCO2)c2ccc(OC)c(OC)c2)c1` (stereo unspecified) the figure was 0.773%; with `c1ccc(-c2nc(NCc3ccco3)c3ccccc3n2)cc1`, 53% (active); with `CCN(C(=O)c1cc([N+](=O)[O-])ccc1NCc1cccnc1)c1ccccc1`, 24.3%. With `COc1ccc(CC2c3cc(OC)c(OC)cc3CC[N+]2(C)CCC(=O)OCCCCCOC(=O)CC[N+]2(C)CCc3cc(OC)c(OC)cc3C2Cc2ccc(OC)c(OC)c2)cc1OC` (stereo unspecified) the figure was 3.67%; with `COc1ccc2c(c1)O/C(=C\c1ccccc1O)C2=O`, 0.978%. With `CCOc1ccc(C(CC(=O)O)NC(=O)Cc2ccccc2)cc1OC` (stereo unspecified) the figure was -3.51%.

As to `COCCOCCn1cnc2ccccc21`, the inhibition is 2.15%. The same measure for `COC(=O)c1ccc2ccccc2c1OC1OC(CO)C(O)C(O)C1NC(C)=O` (stereo unspecified): 2.47%; for `COC(C/C=C/C(=O)[C@@H](C)OCc1ccccc1)OC`: 56.2% (active). With `Cc1ccc(C(=O)NCC(=O)NCc2cc(=O)n(C)c(=O)n2C)cc1` the figure was 16.1%; with `COc1ccccc1C(=O)NC(=O)COC(=O)c1ccco1`, 1.32%; with `COC(=O)CNC(=O)c1cc(-c2ccncc2)nc2ccccc12`, 10.9%.

As for `CCc1ccc(Nc2n[n+](-c3ccccc3)c(-c3cccc(Cl)c3Cl)s2)cc1`, the inhibition is 36.3%. Take `O=C(Nc1ccc(NC(=O)c2cccs2)cn1)c1ccco1`: the inhibition is 17.2%.

Regarding `O=C(NCc1ccccc1Cl)C1CCCO1` (stereo unspecified), the inhibition is 3.86%. The same measure for `O=C(CSc1cccc2cccnc12)N/N=C/c1cccnc1`: 52.9% (active); for `CCCc1cc(=O)[nH]c(SCC(=O)N2C(C)CCCC2C)n1` (stereo unspecified): 0.431%. The same measure for `COc1ccc2sc(-c3ccccc3OC)c(-c3ccc(OCCN4CCCC4)cc3)c2c1`: -0.331%; for `CCCNC(=O)Nc1ccccc1C(=O)Nc1ccc(OC)cc1`: 11%; for `COc1cc(/C=C(\C#N)c2nc3ccccc3[nH]2)ccc1O`: 56.4% (active).

On to `COc1cccc(NC(=O)COC(=O)CCOc2ccccc2OC)c1`, for which the inhibition was 8.9%. The same measure for `Cc1noc(C)c1-c1ccc2ncnc(NC(C)c3ccco3)c2c1` (stereo unspecified): 5.06%.

On to `CCCNc1ncnc2sc(C)c(C)c12`, for which the inhibition was 58.6% (active).

As to `Cc1ccc(NC(=O)C(=O)NCc2ccc(/C=N/NC(=O)c3c(C)nc4cc(C)ccn34)o2)cc1`, the inhibition was 13.6%. As for `CCCc1nc2c(c(=O)c3ccccc3n2C)c(=O)n1C1CCCCCC1`, the inhibition was 59.8% (active). The same measure for `CCN(C(=O)CSc1nnnn1-c1ccccc1OC)C1CCS(=O)(=O)C1` (stereo unspecified): -2.5%. The same measure for `COc1ccc(OC)c(NC(=O)CN(Cc2ccc(Cl)cc2)S(C)(=O)=O)c1`: 9.4%.

Values taken from PubChem BioAssay AID463212 (Sanford-Burnham Center for Chemical Genomics, 2010).
